Compound activity (PubChem)
The list is not random: actives were taken first. Their share in the collection is about 0.87%.
APE1 inh-1 = blocks human APE1 abasic DNA cleavage | recombinant APE1, TAMRA/BHQ-2 abasic DNA cleavage fluorescence | Potency, µM (series often up to 65.8 µM), actives largely listed as inhibitors | 350,000 tested, 0.35% active | P27695; note: nearly all actives have a fitted effect of over 55% in size
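Kinetic fluorescence read (525 ex/598 em nm, three reads 60 s apart) of AP-site incision; signal = third minus first read. Enzyme 0.75 nM, dual-labelled THF duplex 50 nM, compound preincubation 15 min RT.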
BLM inh-1 = Bloom syndrome helicase (human) inhibition; recombinant BLM DNA unwinding, fluorescence dequenching; Potency, µM (highest dose often 56.1 µM), actives largely listed as inhibitors; 350,000 tested, 0.2% active; AID 2528; note: nearly all actives have a fitted effect of over 35% in size
RECQ1 inh-1 = RECQ1 (human) helicase inhibition; Potency, µM (top dose mostly 57.3 µM), hits mostly inhibitors; RECQ1 DNA unwinding, red fluorescence kinetic read; P46063; 240,000 tested, 0.54% active; note: nearly all actives have a fitted effect of over 30% in size
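50 nM RECQ1T1 preincubated 15 min with compound in Tris pH 8.0 buffer with MgCl2, DTT, Tween-20 and 2.5 ug/ml poly(dI-dC); started with 200 nM TAMRA/BHQ-2 forked duplex and 2 mM ATP. Unwinding read as fluorescence (525/598 nm), two reads 2 h apart.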
TDP1 block = inhibitors of human tyrosyl-DNA phosphodiesterase TDP1; Q9NUW8; recombinant TDP1, AlphaScreen DNA substrate cleavage; Potency, µM (highest dose often 130 µM), usual class: inhibitors; 350,000 tested, 0.28% active; AID 485290; note: nearly all actives have a fitted effect of over 40% in size
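Signal: AlphaScreen proximity between streptavidin donor and anti-FITC acceptor beads on intact substrate. Reaction: Tdp1 1 nM, substrate 15 nM final, 5 min RT after 15 min compound preincubation.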
GCN5L2 inh = blocks human GCN5L2 histone acetyltransferase; Q92830; GCN5L2 HAT assay, ThioGlo1 CoA-SH fluorescence; Potency, µM (highest dose often 58.9 µM), actives largely listed as inhibitors; 390,000 tested, 0.21% active; AID 504327
Target sequence (Q92830 whole entry, looked up): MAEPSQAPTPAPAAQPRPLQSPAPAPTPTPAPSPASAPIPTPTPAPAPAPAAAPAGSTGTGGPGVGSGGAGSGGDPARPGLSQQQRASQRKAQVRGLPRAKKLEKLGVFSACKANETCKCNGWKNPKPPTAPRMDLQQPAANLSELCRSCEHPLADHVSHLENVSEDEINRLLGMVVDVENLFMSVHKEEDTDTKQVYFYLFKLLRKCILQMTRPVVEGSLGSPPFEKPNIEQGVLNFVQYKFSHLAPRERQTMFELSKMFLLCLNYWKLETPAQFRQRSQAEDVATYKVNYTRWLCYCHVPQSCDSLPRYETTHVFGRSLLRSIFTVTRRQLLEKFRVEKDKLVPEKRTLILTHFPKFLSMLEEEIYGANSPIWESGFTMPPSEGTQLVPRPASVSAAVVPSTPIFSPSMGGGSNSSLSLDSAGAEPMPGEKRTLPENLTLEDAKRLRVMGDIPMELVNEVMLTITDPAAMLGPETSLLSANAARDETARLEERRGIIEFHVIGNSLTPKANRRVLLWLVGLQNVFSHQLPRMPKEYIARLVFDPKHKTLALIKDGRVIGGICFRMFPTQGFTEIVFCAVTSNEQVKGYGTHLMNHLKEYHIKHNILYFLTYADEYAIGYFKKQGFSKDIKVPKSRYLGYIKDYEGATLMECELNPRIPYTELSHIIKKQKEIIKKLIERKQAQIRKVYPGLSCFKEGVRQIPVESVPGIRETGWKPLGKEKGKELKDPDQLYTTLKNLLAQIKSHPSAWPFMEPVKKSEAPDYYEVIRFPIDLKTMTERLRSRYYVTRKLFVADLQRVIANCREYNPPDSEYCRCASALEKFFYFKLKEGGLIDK
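GCN5L2 (20nM final) in 50mM HEPES, 0.1mM EDTA pH 7.5, 0.01% Tween-20 was preincubated 15 min at room temperature with compound, then given ThioGlo1 (50uM), H3(1-25) peptide (75uM) and acetyl-CoA (70uM); CoA-thiol fluorescence (Ex340/Em540) was read at 0 and 20 min.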
APE1 dye cs = counter-screen for APE1 inhibitors: DNA dye displacement | shares compounds with APE1 inh-1 | DNA fluorescent dye displacement counterscreen, fluorescence | Potency, µM (titrated, usually from 28.5 µM), hits mostly inhibitors | 480 tested, 7% active;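 note: loss of thiazole orange fluorescence as the dye is displaced from duplex DNA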
Endo IV inh = counter-screen for APE1 inhibitors: inhibitors of E. coli endonuclease IV; shares compounds with APE1 inh-1; E. coli Endo IV, fluorogenic AP-site DNA cleavage; AID 2565; 560 tested, 4% active; Potency, µM (doses to about 27.1 µM), hits mostly inhibitors
APE1 inh-2 = confirmation of inhibitors of human APE1 endonuclease; shares compounds with APE1 inh-1; purified APE1, fluorogenic abasic-site DNA cleavage; Potency, µM (titrated, usually from 57.1 µM), actives largely listed as inhibitors; 750 tested, 44% active; note: nearly all actives have a fitted effect of over 30% in size
APE1 FP = displaces DNA from human APE1 in FP assay; shares compounds with APE1 inh-1; APE1 binding to TAMRA-labelled double-stranded DNA, fluorescence polarization displacement; Potency, µM (series often up to 28.5 µM), actives largely listed as inhibitors; 480 tested, 7% active
BLM inh-2 = BLM (human) helicase inhibition, confirmation. Potency, µM, actives largely listed as inhibitors. 220 tested, 40% active. BLM DNA unwinding, fluorescence quenching, biochemical. AID 2585. shares compounds with BLM inh-1;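 note: strand separation dequenches TAMRA so unwinding raises red fluorescence; series mostly up to about 69 µM; nearly all actives have a fitted effect of over 45% in size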
RECQ1 conf = confirmation of human RECQ1 helicase inhibitors | shares compounds with RECQ1 inh-1 | RECQ1 helicase DNA unwinding, fluorescence | Potency, µM (top dose mostly 229 µM), actives largely listed as inhibitors | 610 tested, 28% active | AID 2708; note: nearly all actives have a fitted effect of over 45% in size
ADP FP counter = displaces ADP in a fluorescence polarization counter-screen for RECQ1 hits; shares compounds with RECQ1 inh-1; ADP fluorescence polarization displacement counterscreen; Potency, µM (titrated, usually from 228 µM), usual class: inhibitors; 530 tested, 27% active; note: nearly all actives have a fitted effect of over 45% in size
RECQ1 inh-2 = blocks human RECQ1 DNA unwinding; shares compounds with RECQ1 inh-1; recombinant RECQ1 DNA unwinding, red fluorescence; Potency, µM (highest dose often 119 µM), usual class: inhibitors; 1,100 tested, 15% active; AID 504841; note: nearly all actives have a fitted effect of over 50% in size
Each line names hits and unclear results; the compound was inactive in the other large screens (follow-up assays come after a bar, where shown). Calls come from the whole dose curve; as a rule, active = well fitted curve in the direction sought with a large enough effect; inconclusive = small, poorly fitted or top-dose-only effect, or another doubt; inactive = no such curve, though single readings can be large; an effect the other way counts as inactive or inconclusive.

Cc1c2c(c(O)c3c(O)cccc13)C(=O)O[C@H]2C1C(N(C)C)C(O)=C(C(N)=O)C(=O)[C@H]1O (some centres not stated)	APE1 inh-1 2µM, BLM inh-1 18µM, RECQ1 inh-1 3.2µM, GCN5L2 inh 3.2µM (no result: TDP1 block) | APE1 dye cs 10µM | Endo IV inh inactive | APE1 inh-2 1.4µM | APE1 FP 2.2µM | RECQ1 conf 40µM | ADP FP counter 16µM | RECQ1 inh-2 inconclusive
COc1ccc(C(=O)CC(=O)c2ccc(C(C)(C)C)cc2)cc1	APE1 inh-1 8.9µM, RECQ1 inh-1 32µM, TDP1 block 20µM, GCN5L2 inh 32µM | APE1 dye cs inconclusive | Endo IV inh inactive | APE1 inh-2 7.9µM | APE1 FP inconclusive | RECQ1 conf 13µM | ADP FP counter inconclusive | RECQ1 inh-2 inconclusive
N#CN1CCC(NS(=O)(=O)c2ccc(F)cc2)CC1	none (no result: APE1 inh-1, BLM inh-1, RECQ1 inh-1, GCN5L2 inh)
Cc1c(F)cccc1Cn1cnc2c(cnn2C(C)(C)C)c1=O	none (no result: BLM inh-1, RECQ1 inh-1, TDP1 block, GCN5L2 inh)
CC1CCC(C(=O)O)NC1c1cccc(N2CCCC2=O)c1 (configuration not stated)	none (no result: GCN5L2 inh)
O=C1SC(SCc2ccccc2)=N/C1=C\c1ccc(C(=O)O)cc1	none (no result: TDP1 block)
O=c1cc(-c2ccc(O)cc2)oc2cc(O)c(C3OC(CO)C(O)C(O)C3O)c(O)c12 (configuration not stated)	APE1 inh-1 7.1µM, RECQ1 inh-1 inconclusive | APE1 dye cs inactive | Endo IV inh inactive | APE1 inh-2 13µM | APE1 FP inactive | RECQ1 inh-2 50µM
CCn1c(SCC(=O)O)nc2sc3c(c2c1=O)CCC3	APE1 inh-1 22µM, RECQ1 inh-1 inconclusive (no result: TDP1 block) | APE1 dye cs inactive | Endo IV inh inactive | APE1 inh-2 inconclusive | APE1 FP inactive | RECQ1 inh-2 inconclusive
Cc1c(P(=S)(c2ccccc2)c2ccccc2)[n+]2ccccc2n1CCCc1ccccc1	none (no result: APE1 inh-1, BLM inh-1, RECQ1 inh-1, GCN5L2 inh)
Cc1cn(C2OC(COC(=O)c3ccccc3)C(OC(=O)c3ccccc3)C2OC(=O)c2ccccc2)c(=O)[nH]c1=O (configuration not stated)	none
Cc1ccc(NC(=O)CN2C(=O)N/C(=C/c3cccn3-c3ccc(C(=O)O)cc3)C2=O)cc1	APE1 inh-1 1.1µM, BLM inh-1 inconclusive, RECQ1 inh-1 7.9µM, TDP1 block 0.89µM, GCN5L2 inh inconclusive | APE1 inh-2 1.3µM | RECQ1 conf 20µM
Cc1ccc(CSc2cn(CC(=O)N3CCCCCC3)c3ccccc23)cc1	none (no result: APE1 inh-1, RECQ1 inh-1)
CC(=O)OCCNc1cc(SCc2ccco2)c2nonc2c1[N+](=O)[O-]	APE1 inh-1 13µM, RECQ1 inh-1 7.1µM (no result: TDP1 block) | APE1 dye cs inactive | Endo IV inh inactive | APE1 inh-2 14µM | APE1 FP inactive | RECQ1 conf inactive | RECQ1 inh-2 inactive
Cc1cccc(N=C2NC(=O)S/C2=C\c2ccco2)c1	APE1 inh-1 inconclusive
Cc1cc(O)c(Oc2cc(C)cc(O)c2O)c(O)c1	APE1 inh-1 10µM, RECQ1 inh-1 13µM | APE1 dye cs inactive | Endo IV inh inactive | APE1 inh-2 inconclusive | APE1 FP inactive | RECQ1 inh-2 inconclusive
COCCN1C(=O)N[C@@H](c2cccc(C(F)(F)F)c2)C(C(C)=O)=C1C	none (no result: GCN5L2 inh)
O=C(Cn1cnc2sc(-c3ccccc3)cc2c1=O)NCc1ccccc1	none
COc1cc2c(ccc3cc(OC)c(OC)c(O)c32)cc1O	APE1 inh-1 0.71µM, BLM inh-1 25µM, RECQ1 inh-1 11µM (no result: TDP1 block) | APE1 dye cs inconclusive | Endo IV inh inconclusive | APE1 inh-2 0.63µM | APE1 FP inconclusive | RECQ1 conf 40µM | ADP FP counter 50µM
CS(=O)(=O)c1ncc(N(Cc2ccco2)Cc2cccs2)c(C(=O)Nc2ccccc2F)n1	none (no result: APE1 inh-1, RECQ1 inh-1)
C=Cc1c(C)/c2[n-]/c1=C\c1[n-]c(c(CC)c1C)/C=c1\[n-]c3c(c1C)C(=O)C(C(=O)[O-])C=3c1[n-]c(c(C)c1CCC(=O)[O-])\C=2.[Cu].[Na+].[Na+] (configuration not stated)	BLM inh-1 11µM, RECQ1 inh-1 1.1µM, TDP1 block inconclusive, GCN5L2 inh 2.5µM (no result: APE1 inh-1) | Endo IV inh 16µM | APE1 inh-2 2.8µM | RECQ1 conf 2.8µM | ADP FP counter 45µM
COc1cccc(N(C)C(=S)Oc2ccc3c(c2)CCCC3)n1	none (no result: APE1 inh-1, RECQ1 inh-1)
O=C1c2ccccc2C(=O)N1/N=C/c1ccc(O)c(O)c1O	APE1 inh-1 0.71µM, RECQ1 inh-1 6.3µM, TDP1 block inconclusive | APE1 dye cs inactive | Endo IV inh inactive | APE1 inh-2 inconclusive | APE1 FP inactive | RECQ1 conf inconclusive | ADP FP counter 35µM
O=C(CSc1nc(-c2ccc(F)cc2)nc2c1Cc1ccccc1O2)Nc1ccc(C(=O)O)cc1	APE1 inh-1 inconclusive, BLM inh-1 8.9µM, RECQ1 inh-1 inconclusive, TDP1 block 5µM, GCN5L2 inh 14µM | APE1 dye cs 3.2µM | Endo IV inh inconclusive | APE1 inh-2 4.5µM | APE1 FP inactive | BLM inh-2 29µM
